# High-throughput results deposited in PubChem BioAssay by National Center for Advancing Translational Sciences (NCATS).
# A selection: hits, their analogues and other compounds. The true share with any hit is near 2.4%.
# Rango complex inh – qHTS Assay for Inhibitors of Rango (Ran-regulated importin-beta cargo) - Importin beta complex formation. Importin subunit beta-1 (Homo sapiens), Q14974. Rango CFP/YFP FRET sensor + importin beta, 45 min. Potency, µM (doses to about 92.2 µM), for inactives: top-dose inhibition of complex formation. 0.031% of 340,000 active. AID 540263, 2011; calls by dose curve;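 also: 0% = DMSO wells and 100% = buffer wells lacking importin beta; nearly all actives have a fitted effect of over 15% in size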
#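 FRET biosensor (snurportin 1 IBB flanked by EYFP and cerulean), 50 nM, with compound 5 min, then 0.125 microM importin beta in PBS, 1 mM DTT, 0.02% Tween-20, 0.1% BSA. CFP/YFP ratio read after 45 min at room temperature; pre-read flags interference.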
# Tb PGK inh – qHTS Assay to Find Inhibitors of Phosphoglycerate Kinase. 0.043% of 380,000 active. PGK/GAPDH coupled, Kinase-Glo luminescence, 60 min. Potency, µM (highest dose often 57.5 µM), without a hit: at the highest dose activity change, negative = inhibition, most hits filed as inhibitors. Phosphoglycerate kinase, glycosomal (Trypanosoma brucei brucei), P07378. AID 602233, 2012; also: % is scaled to controls: 0 for no effect and ±100 for the full control effect; nearly all actives have a fitted effect of over 60% in size
#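 Recombinant glycosomal PGK reaction used 1,3-bisphosphoglycerate generated in-well by GAPDH (100nM final) in 100mM TEA pH 7.6, 5mM MgCl2, 0.01% Tween-20. After 60 minutes at room temperature, ATP was read by Kinase-Glo Plus luminescence end-point.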
# Tb PFK inh – qHTS Assay to Find Inhibitors of T. brucei phosphofructokinase. Potency, µM (top dose mostly 57.5 µM), without a hit: at the highest dose activity, negative = inhibition, hits mostly inhibitors. T. brucei PFK, ADP-Glo luminescence. 0.17% of 330,000 active. ATP-dependent 6-phosphofructokinase (Trypanosoma brucei brucei), O15648;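 also: 0% = uninhibited 1x PFK enzyme wells and -100% = no-enzyme wells; nearly all actives have a fitted effect of over 60% in size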
#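 Luminescent ADP detection (ADP-Glo, two-step: ATP depletion then ADP-to-ATP conversion for luciferase) reported PFK activity after 45 min room-temperature reaction of 1.25 nM enzyme with 0.5 mM F6P and 0.1 mM ATP at pH 8.0.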
# PKM2 act – qHTS Assay for Activators of Human Muscle isoform 2 Pyruvate Kinase; purified PKM2, Kinase-Glo ATP luminescence, activation; response scale: 0% is enzyme alone, no compound; Potency, µM (highest dose often 57.5 µM), for the others: at the top dose activation, actives largely listed as activators; 0.34% of 260,000 active; AID 1631, 2009; also: % is scaled to controls: 0 for no effect and ±100 for the full control effect; nearly all actives have a fitted effect of over 55% in size
#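 Purified hPK-M2 (>95%) run at intermediate activity with 0.1 mM ADP and 0.5 mM PEP in 50 mM imidazole pH 7.2, KCl, MgCl2; 1 h room temperature. ATP formed read by Kinase-Glo luminescence; normalized to uninhibited and no-enzyme controls.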
# Rango dissoc inh – qHTS Assay for Inhibitors of RanGTP induced Rango (Ran-regulated importin-beta cargo) - Importin beta complex dissociation; Biochemical FRET Rango-importin beta, RanGTP-induced dissociation; Potency, µM (highest dose often 46.1 µM), for the others: at the top dose activity change, negative = inhibition; AID 540253, 2011; Snurportin-1 (Homo sapiens) + GTP-binding nuclear protein Ran (Homo sapiens) + Importin …; 0.071% of 340,000 active; calls by dose curve; also: % of control where 0% means no effect; nearly all actives have a fitted effect of over 45% in size
#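 Compounds preincubate 5 min with complex of recombinant Rango and importin beta in PBS with 1 mM DTT. Ran (0.6 uM) loaded with 2 mM GTP plus 0.2 uM RCC1 starts dissociation; FRET is recorded 45 min later.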
# ELG1 repair inh – qHTS screen for small molecules that inhibit ELG1-dependent DNA repair in human embryonic kidney (HEK293T) cells expressing luciferase-tagged ELG1. AID 504467, 2011. Potency, µM (doses to about 46.1 µM), for the others: top-dose activity change, negative = inhibition, usual class: inhibitors. HEK293T ELG1-luciferase reporter, luminescence, 16 h; DNA damage induced by 5-fluorouridine. 2.3% of 330,000 active; also: % is scaled to controls: 0 for no effect and ±100 for the full control effect; nearly all actives have a fitted effect of over 55% in size
#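 Quantitative HTS, concentration-response format. 2,000 cells/well co-treated with 5-fluorouridine and compound, 16 hr in 5% CO2 at 37 °C; ONE-Glo luminescence read after 30 min.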
# The depositor's hits bear a star; i = inactive; u = inconclusive; x = not tested or not shown; [ ] = remark or other dose. Unless noted, calls follow the shape of the dose curve; as a rule, active = well fitted curve in the direction sought with a large enough effect; inconclusive = small, poorly fitted or top-dose-only effect, or another doubt; inactive = no such curve, though single readings can be large; an effect the other way counts as inactive or inconclusive. Potency is read from the fitted curve at half-maximal effect.
SMILES,Rango complex inh,Tb PGK inh,Tb PFK inh,PKM2 act,Rango dissoc inh,ELG1 repair inh
Cn1c(=O)c2c(nc(Sc3ncccn3)n2Cc2ccc(Cl)cc2)n(C)c1=O,-1.5%,3.6%,-4.5%,-5.5%,-16.1%,16.4µM*
O=C(N/N=C/c1sc(N2CCOCC2)nc1-c1ccccc1)c1ccc(O)cc1,u,-13.6%,-0.6%,-1.9%,u,u
O=C(NCCc1csc(-c2cccnc2)n1)c1ccccc1,1.5%,-3.4%,-4.4%,6.3%,-11.6%,-5.3%
O=C(Nc1cc(Cl)ccc1F)C1=COCCO1,-0.4%,-2.5%,0.5%,x,2.3%,u
CC(C)(CN1CCCN(CC(C)(C)C(=O)O)C1=O)C(=O)O,x,-1.9%,x,x,x,x
Cc1cccc(NC(=O)CSCC(=O)OCc2ccccn2)c1,1.1%,-5.2%,5.3%,x,-6.0%,20.8%
CCOc1ccc(Nc2ncnc3ccc([N+](=O)[O-])cc23)cc1,0.0%,-6.8%,-1.5%,-2.2%,-2.8%,9.2µM*
COc1nc(-c2cccs2)cc(-c2ccc(C)cc2)c1C#N,-1.2%,-2.4%,10.3%,6.4%,-23.7%,-2.3%
COc1ccc(CCNC(=O)c2ccccc2NC(=O)CN2CCN(c3ccccc3O)CC2)cc1,-1.7%,0.0%,0.1%,x,-0.3%,5.17µM*
CC1CCCN(C(=O)C2CCN(S(=O)(=O)c3ccccc3)CC2)C1 (stereo not given),5.7%,0.6%,7.1%,x,-13.0%,-7.5%
COc1ccc(C(=O)Nc2ccccc2C(=O)NC(C)C)cc1OC,2.3%,4.6%,-2.5%,-1.5%,3.7%,18.4µM*
COc1ccc(S(=O)(=O)N2CC(O)CC2C(=O)Nc2cccnc2)cc1 (stereo not given),-1.7%,-0.8%,-7.1%,-7.1%,-6.3%,5.1%
Fc1ccc2[nH]c3c(N4CCc5ccccc5C4)ncnc3c2c1,-3.1%,4.4%,-3.6%,-2.0%,-14.4%,1.3µM*
Cc1ccc2cc(CN(CCCO)S(=O)(=O)c3cccc4nsnc34)c(=O)[nH]c2c1,4.5%,-2.3%,-3.8%,-14.9%,37.7%,9.2µM*
O=C(NCc1ccccc1)c1onc(CSc2ccccc2)c1C(=O)NCC1CC1,1.1%,-7.4%,0.5%,-1.1%,5.5%,23.1µM*
COc1ccc(CNCC(O)COc2cccc3c2OC(C)(C)C3)cc1 (stereo not given),-1.0%,i,-1.5%,-4.9%,1.2%,9.2µM*
Cc1ccc(/C=N/Nc2cc(C)nc(N3CCOCC3)n2)cc1,5.6%,i,2.0%,0.4%,-5.0%,u
COc1cc(/C=N/NC(=O)Cc2cccs2)c([N+](=O)[O-])cc1OC,5.1%,-1.8%,3.7%,-13.0%,-12.3%,u
CC(C)N1C(=O)C(=O)N(CC(=O)N2c3ccccc3NC(=O)CC2C)C1=O (stereo not given),6.3%,-0.6%,-1.7%,x,-12.9%,-0.7%
O=c1cc(CSc2nnc(COc3ccccc3Cl)o2)nc2sccn12,-1.7%,-7.3%,u,25.1µM*,-7.1%,7.8%
O=C(COC(=O)c1cccs1)NCCc1ccc(F)cc1,-0.9%,3.6%,3.2%,x,36.2%,22.3%
CC(=O)c1ccc(NC(=O)C2CCC(CNS(=O)(=O)c3cccs3)CC2)cc1 (stereo not given),x,-3.1%,x,x,x,x
CCOC(=O)c1c(S(=O)(=O)N2CCCC(C(=O)N3CCN(c4ccccc4)CC3)C2)c(C)n(C)c1C (stereo not given),x,i,x,x,x,x
Cc1oc(-c2ccccc2Cl)nc1CS(=O)CC(=O)N1CCN(c2cccc(C(F)(F)F)c2)CC1 (stereo not given),x,-3.4%,x,x,x,x
Cc1ccc(Cl)c(NC(=O)COC(=O)c2ccccc2C(=O)c2ccc(Cl)c([N+](=O)[O-])c2)c1Cl,-5.3%,5.8%,1.7%,-1.7%,-10.8%,18.4µM*
SMILES,Rango complex inh,Tb PGK inh,Tb PFK inh,PKM2 act,Rango dissoc inh,ELG1 repair inh
Cc1nn(C(=O)c2cccc([N+](=O)[O-])c2)c(C)c1Cl,-2.2%,-8.2%,3.6%,x,-5.1%,-10.7%
Cc1c(F)cccc1NS(=O)(=O)c1ccc(OCCNS(C)(=O)=O)cc1,0.0%,-0.7%,3.1%,6.31µM*,-2.5%,u
Cc1cccc(N2CCN(S(=O)(=O)c3c(C)nc4scc(C)n4c3=O)CC2)c1C,4.6%,4.9%,2.9%,x,u,25.9µM*
COc1cc(/C=N\NC(C)=O)ccc1OC/C=C/c1ccccc1,-0.3%,-7.8%,-1.3%,-0.4%,0.7%,16.4µM*
O=C(Nc1ccc(F)cc1)Nc1ccc(N2CCCC2)c(S(=O)(=O)Nc2ccccc2Cl)c1,1.1%,2.3%,0.3%,-3.5%,2.4%,u
CC1N(C)c2cc(NC(=O)c3cccs3)c(P(=O)(Nc3ccc([N+](=O)[O-])cc3)N3CCOCC3)cc2C1(C)C (stereo not given),0.7%,-6.0%,-3.7%,6.9%,32.3%,18.3µM*
O=C(OCC(=O)N1CCN(C(=O)c2ccco2)CC1)c1cc(-c2ccccc2)nc2ccccc12,0.0%,0.9%,1.6%,2.2%,-11.0%,14.6µM*
Cc1ccc(NC(=O)c2oc3ccc(S(=O)(=O)N4CCC5(CC4)OCCO5)cc3c2C)cc1C,-1.4%,6.0%,2.9%,-3.5%,16.6%,6.51µM*
COc1cc(C(=O)Nc2sc(C)c(C)c2C(=O)O)cc(OC)c1OC,-1.0%,3.5%,-3.4%,-9.1%,1.1%,9.6%
